Most compounds without a hit are left out; they make up all but 10% or so of the library.
BAZ2B block: blocks human BAZ2B | 360,000 compounds, 4.4% hits | AlphaScreen BAZ2B-H3K14Ac peptide displacement | Potency, µM (series often up to 114 µM), for inactives: at the top dose activity change, negative = inhibition, most hits filed as inhibitors | AID 504333; note: potency is the fitted concentration of half-maximal effect; % is set by controls: 0 for no effect and ±100 for the full control effect; nearly all actives have a fitted effect of over 60% in size
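BAZ2B 50 nM plus b-H3(5-23)K14Ac 50 nM, PBS pH 7.4/0.01% Tween-20, 30 min RT; compound added (max 110 uM), 30 min RT; streptavidin donor/Ni-chelate acceptor beads 10 ug/mL final, 20 min dark; AlphaScreen read.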
HP1b chromo inh: blocks HP1-beta chromodomain binding to methylated histone tails; Potency, µM (titrated, usually from 114 µM), inactives show at the highest dose activity change, negative = inhibition, actives largely listed as inhibitors; 390,000 compounds, 0.56% hits; P83916; AlphaScreen HP1-beta / biotin-H3K9me3 peptide binding; AID 540317; note: potency is the fitted concentration of half-maximal effect; nearly all actives have a fitted effect of over 70% in size
Target sequence (P83916 whole entry, looked up): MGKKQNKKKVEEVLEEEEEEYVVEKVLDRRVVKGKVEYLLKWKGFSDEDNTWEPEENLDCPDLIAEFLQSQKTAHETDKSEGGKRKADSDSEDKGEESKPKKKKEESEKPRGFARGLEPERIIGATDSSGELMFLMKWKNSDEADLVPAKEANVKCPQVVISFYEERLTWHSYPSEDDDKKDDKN
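HP1-beta protein (50 nM final) preincubated 30 min at room temperature with biotinylated H3(1-18)K9me3 peptide (50 nM) in PBS pH 7.4, 0.01% Tween-20, then compound added for 30 min. AlphaScreen streptavidin donor/nickel chelate acceptor beads (10 ug/mL final), 30 min dark, luminescence read.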
Six1-Eya2 blk: inhibitors of human Six1/Eya2 interaction; AID 651725; activity change, % (test concentration not listed); 360,000 compounds, 0.56% hits; AlphaScreen GST-Six1/His-Eya2 binding, biochemical; active compounds read low; in the data active = activity change below about -65%; inconclusive = mostly about -30% to -63%; note: % is set by controls: 0 for no effect and ±100 for the full control effect
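AlphaScreen with GST-Six1 and His-Eya2 (5X mix: 250 nM and 500 nM), glutathione donor and nickel acceptor beads; buffer 50 mM Tris pH 8.0, 300 mM NaCl, 1 mM TCEP; 1 h at 37 C in the dark.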
JMJD2A Tudor: JMJD2A Tudor domain (human) inhibition | O75164 | AlphaScreen JMJD2A-Tudor / H3K4me3 peptide binding | Potency, µM (doses to about 114 µM), for the others: top-dose activity change, negative = inhibition, most hits filed as inhibitors | 390,000 compounds, 4.4% hits | AID 504339; note: potency is the fitted concentration of half-maximal effect; % is set by controls: 0 for no effect and ±100 for the full control effect; nearly all actives have a fitted effect of over 50% in size
CtBP-E1A inh: inhibitors of CtBP/E1A interaction | AlphaScreen GST-E1A/His-CtBP binding, 1536-well; active compounds read low | activity change, % (no concentration beside the values) | 340,000 compounds, 0.49% hits | AID 651724; in the data active = activity change below about -65%; inconclusive = mostly about -30% to -63%; note: % is set by controls: 0 for no effect and ±100 for the full control effect
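Homogeneous bead-based format: GST-tagged E1A captured on glutathione donor beads, His-tagged CtBP on nickel acceptor beads; compounds precede bead addition by 2 h at 37 °C.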
G9a inh: blocks human histone lysine methyltransferase G9a | Q96KQ7 | G9a H3K9 monomethylation, AlphaScreen, 2 h | Potency, µM (doses to about 102 µM), inactives show at the top dose activity, negative = inhibition, usual class: inhibitors | 350,000 compounds, 8.8% hits; note: potency is the fitted concentration of half-maximal effect; % is set by controls: 0 for no effect and ±100 for the full control effect; nearly all actives have a fitted effect of over 75% in size
Target sequence (Q96KQ7 913-1193 limits assumed): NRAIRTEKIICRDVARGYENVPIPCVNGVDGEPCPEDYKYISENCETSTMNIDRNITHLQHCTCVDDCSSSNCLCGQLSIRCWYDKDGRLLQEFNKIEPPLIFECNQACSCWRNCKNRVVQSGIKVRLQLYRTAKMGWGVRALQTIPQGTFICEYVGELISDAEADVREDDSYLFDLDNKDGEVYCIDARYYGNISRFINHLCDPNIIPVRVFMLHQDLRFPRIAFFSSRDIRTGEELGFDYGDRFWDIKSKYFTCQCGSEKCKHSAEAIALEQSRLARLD
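AlphaScreen read-out: biotin-H3K9 peptide (500 nM) methylation by 20 nM enzyme with 20 uM SAM, 2 h at room temperature after 15 min compound preincubation; anti-monomethyl H3K9 antibody plus donor/acceptor beads, 10 min dark.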
* marks the source's active call; other numbers are inactive results; u = inconclusive; x = not tested or not shown; [ ] = dose if it differs, or a comment. Unless noted, calls come from the whole dose curve; as a rule, active = well fitted inhibition curve with a large enough effect; inconclusive = small, poorly fitted or top-dose-only effect; inactive = no such curve, though single readings can be large or run the other way.

SMILES	BAZ2B block	HP1b chromo inh	Six1-Eya2 blk	JMJD2A Tudor	CtBP-E1A inh	G9a inh
CCOC(=O)c1nnc(-c2ccccc2)nc1Sc1c(Cl)cccc1Cl	u	-22%	0	u	-4	40µM*
CCCCNC(=O)CCC1N=C2c3ccccc3N=C(SCC(=O)NCCc3ccc(OC)c(OC)c3)N2C1=O (stereo not drawn)	-3%	-7%	x	-27%	x	5%[59 µM]
Cc1ccc(C(=O)N2CCn3c4c(c5cc(C)ccc53)CCCC42)cc1 (stereo not drawn)	14µM*	-22%	x	u	x	11µM*
Cc1cc(-c2n[nH]c(=S)n2/N=C/C=C/c2ccco2)n[nH]1	50µM*	4%	1	2.8µM*	-4	2.5µM*
Cc1ccccc1/C=C1\SC(=S)N(/N=C/c2cc([N+](=O)[O-])ccc2O)C1=O	22µM*	-22%	u	u	-92*	45µM*
Cc1cccc(-c2csc3ncnc(Sc4nnnn4C)c23)c1	x	x	x	1%	x	x
CCCSc1nnc(NC(=O)CSc2nc3[nH]c(=O)cc(O)c3s2)s1	-31%	37%	-1	-24%	0	u
Cc1ccc(/C=N/c2sc3c(c2C(N)=O)CCCC3)o1	-33%	-16%	-20	u	-10	u
CCOc1ccccc1Nc1sc(C(=O)c2ccccc2)c(N)c1C(=O)Nc1ccccc1	u	-4%	x	u	x	11µM*
O=[N+]([O-])c1ccc2c(c1)C(=Nc1ccccc1)c1ccccc1-2	x	u	u	32µM*	u	x
C=CCOC(=O)C1=C(C)NC(SCC(=O)OCC)=C(C#N)C1c1ccc(O)c(OC)c1 (stereo not drawn)	6%	29%	1	-15%	-3	32µM*
Cc1cc(Cl)c(OCCCNC2CCCC2)c(Br)c1	u	-37%	1	22µM*	2	10µM*
CCCCn1c(O)c(N=Nc2ccccc2O)c2ccccc21	u	-6%	-20	u	-17	16%[2.33 µM]
COc1ccc(-c2c(C3C4C=CCC(C)C4C(=O)N3Cc3ccccc3)ccc3ccccc23)cc1OC (stereo not drawn)	x	-3%	x	u	x	x
COc1ccccc1N1CCN(S(=O)(=O)c2c[nH]c(=O)[nH]c2=O)CC1	9%	40%	-2	0%	0	20µM*
C=C1C[C@@H]2C[C@@H]2CN(S(=O)(=O)c2ccc(C)cc2)[C@@H]1COCc1ccccc1	x	x	13	x	5	x
COc1ccccc1NC(=O)c1c(NCc2sccc2C)sc2c1CCCCC2	32µM*	u	x	45µM*	x	10µM*
OC(CN1CCOCC1)c1ccc(F)cc1 (stereo not drawn)	50µM*	u	-3	20µM*	x	-41%
c1ccc(-n2cnc3ccccc32)cc1	12%	52%	0	5%	13	5%
Cc1cccc(C2Nc3cccc4cccc(c34)N2)c1	u	u	2	u	x	35µM*
CCN(CC)S(=O)(=O)c1ccc(O)c(NC(=O)c2ccc(N3CCOCC3)c([N+](=O)[O-])c2)c1	-3%	u	-9	-19%	-3	7.1µM*
O=C(O)C1Cc2ccccc2CN1S(=O)(=O)c1ccc(Cl)cc1 (stereo not drawn)	u	7%	5	-9%	5	u
COC(=O)c1ccc(-c2nc(O)c3cnccn23)cc1	-10%	25%	-22	-8%	-3	u
COC(CNC(=O)Cn1nc(Cc2ccncc2)c2ccccc2c1=O)OC	-10%	39%	3	-5%	x	9%[2.33 µM]
O=S(=O)(c1ccc(=S)[nH]c1)N1CCN(Cc2ccccc2)CC1	x	24%	12	-16%	5	x
SMILES	BAZ2B block	HP1b chromo inh	Six1-Eya2 blk	JMJD2A Tudor	CtBP-E1A inh	G9a inh
Cc1cc(C)n(-c2nc(C)c(C)c(=O)n2CC(=O)Nc2cccc([N+](=O)[O-])c2)n1	-11%	7%	x	u	x	6.3µM*
Cn1c(SCc2ccccc2F)nnc1-c1cnccn1	0%	13%	-3	-16%	0	2%
c1ccc2c3c([nH]c2c1)C(C1CCCCC1)N(Cc1ncc[nH]1)CC3 (stereo not drawn)	u	-7%	-9	u	-15	45µM*
O=C(CCc1nc2ccccc2[nH]1)NCc1ccc2c(c1)OCO2	2%	40%	1	10%	-5	-127%
CS(=O)(=O)Nc1ccc(-c2nc3ccccc3s2)cc1	-13%	26%	x	-13%	x	u
Cc1nnc(NC(=O)C2CCCO2)s1 (stereo not drawn)	1%	-5%	3	-19%	4	8.9µM*
CCN(CC)c1ccc(/C=N/NC(=O)c2ccco2)cc1	-9%	19%	-11	-24%	-26	-4%[59 µM]
CCN(CC)C(=O)c1nc(-c2cccc3ccccc23)no1	x	x	29	x	-13	x
Cn1ccnc1SCC(=O)Nc1cccc(S(=O)(=O)N2CCCCCC2)c1	-35%	-8%	-4	-16%	0	-32%
CN(C)CCNC(=O)c1ccc2nc(Cc3ccccc3)oc2c1	-3%	12%[57 µM]	x	-11%	x	-8%[59 µM]
O=S(=O)(Nc1cc(Br)cc2cccnc12)c1cccc2ccccc12	x	35%	x	-21%	x	x
CC(C)(C)NC(=O)CN1C(=O)/C(=C/c2ccccc2)SC1=S	-4%	19%	1	-10%	0	16%[12.7 µM]
C=CCn1c(SCc2nc3sc(C(=O)O)c(C)c3c(=O)[nH]2)nnc1-c1ccc(C(C)(C)C)cc1	50µM*	-19%	-25	28µM*	-3	14µM*
Cc1c(-c2ccccn2)c(=O)[nH]n1-c1ccc(F)cc1	50µM*	28%	u	u	u	-29%
c1ccc(-c2cccc(N3CCC4(CCNCC4)CC3)c2)cc1	x	x	x	x	x	3%[12.7 µM]
CCOc1cc(/C=C2\C(=N)N3N=C(N4CCCCC4)SC3=NC2=O)ccc1OC(=O)c1ccco1	u	-13%	-17	u	-11	u
CCN(CC)CCC(c1ccc(N(C)C)cc1)c1c(OC)cc(OC)c2ccc(=O)oc12 (stereo not drawn)	40µM*	-27%	-29	45µM*	-20	u
Cc1ccc2cc(C(c3nnnn3Cc3ccccc3)N3CCc4ccccc43)c(=O)[nH]c2c1C (stereo not drawn)	6%	45%	-4	-21%	-2	20µM*
NC(=O)c1c(NC(=O)Cn2cnc([N+](=O)[O-])n2)sc2c1CCCC2	-28%	11%[57 µM]	0	-18%	x	u
Cc1ccc(NC(=S)NNC(=S)Nc2cccc(C(F)(F)F)c2)cc1	-27%	u	1	u	3	20µM*
COc1ccccc1OCC(=O)N(Cc1ccc(N(C)C)cc1)CC1CCCO1 (stereo not drawn)	u	9%	x	u	x	u
CCOC(=O)c1c(NC(=O)Cn2cnc([N+](=O)[O-])n2)sc(C)c1C	-2%	-9%	4	-1%	-2	28µM*

Screening results from PubChem.
